Results filed as inconclusive are left out. The source made the active and inactive calls.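 How the source made its calls, unless noted: active means inhibition above 54%, about 3 SD of non-fluorescent compounds; inactive means the rest.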
Columns and labels:
[1] = yeast TOR pathway RPL19A-GFP modulators, primary screen, cell-based, S. cerevisiae, multiplex flow cytometry (AID 1862; in the data active means percent of DMSO control GFP below about 86%;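 further: lower values mimic rapamycin by blocking the RPL19A rise seen in DMSO cells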); settings: S. cerevisiae RPL19A-GFP strain, flow cytometry fluorescence, 3 h; at 10 µM; stronger effect = lower value
[2] = modulators of MEP2-GFP levels in yeast, primary screen, S. cerevisiae, multiplex flow cytometry (AID 1867;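 active means GFP response, as percent of the DMSO control, above the screen-wide mean plus 3 SD, about 139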;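 further: median GFP channel fluorescence of barcode-gated MEP2-GFP cells measured by flow cytometry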); settings: S. cerevisiae MEP2-GFP strain, 3 h, at 10 µM, stronger effect = higher value, 100% means same as DMSO wells
[3] = modulators of CIT2-GFP expression in yeast, primary screen, S. cerevisiae, GFP fusion, multiplex flow cytometry (AID 1870;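 active means percent response above a set limit, the screen-wide mean plus 3 SD, cut at about 130% in these data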;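 further: barcoded CIT2-GFP strain pooled with four other GFP strains with rapamycin as positive control; median GFP fluorescence per well over plate mean of DMSO wells so 100% = DMSO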); settings: 3 h, at 10 µM, stronger effect = higher value
[4] = modulators of LAP4-GFP expression in yeast, primary screen, S. cerevisiae, multiplex flow cytometry (AID 1873;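 active means GFP signal, as percent of the solvent control, above the screen mean plus 3 SD, about 149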); settings: 3 h, at 10 µM, stronger effect = higher value
[5] = inhibitors of CD8+ T cell-vesicle binding, pilot screen, LFA-1/ICAM-1 modulator project, MLPCN validation set, flow cytometry (AID 2523;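 active means response below a set limit, under 55% cells CD8-positive and vesicle-bound, and CD8 cells' 90th-percentile brightness under 279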;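 on vesicle binding response: mean PE anti-B7-1 fluorescence of CD8+ cells relative to row control; 100% = QL9-loaded vesicles with DMSO vehicle in the same plate row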); settings: 2C mouse CD8+ T cells, at 7 µM, stronger effect = lower value; double positive events: measured here: CD8+/vesicle+ event percentage
[6] = target: Integrin beta-1 (Homo sapiens) + Integrin alpha-4 (Homo sapiens) (UniProt P13612+P05556); experiment: inhibition of HUTS-21 binding to VLA-4, pilot screen, VLA-4 allosteric modulator project, U937 cells, HUTS-21 mAb, flow cytometry, validation set (AID 2674;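 active means inhibition above 50%, about 3 SD of the validation set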;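 further: antibody binding induced by the VLA-4 ligand LDV present at three times its Kd; 0% = LDV ligand with antibody and no compound and 100% = antibody without LDV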); settings: HUTS-21 LIBS mAb binding, at 6.7 µM, stronger effect = higher value, binding induced by LDV ligand
Chain of Integrin beta-1 (Homo sapiens) + Integrin alpha-4 (Homo sapiens) (P05556 whole entry, looked up): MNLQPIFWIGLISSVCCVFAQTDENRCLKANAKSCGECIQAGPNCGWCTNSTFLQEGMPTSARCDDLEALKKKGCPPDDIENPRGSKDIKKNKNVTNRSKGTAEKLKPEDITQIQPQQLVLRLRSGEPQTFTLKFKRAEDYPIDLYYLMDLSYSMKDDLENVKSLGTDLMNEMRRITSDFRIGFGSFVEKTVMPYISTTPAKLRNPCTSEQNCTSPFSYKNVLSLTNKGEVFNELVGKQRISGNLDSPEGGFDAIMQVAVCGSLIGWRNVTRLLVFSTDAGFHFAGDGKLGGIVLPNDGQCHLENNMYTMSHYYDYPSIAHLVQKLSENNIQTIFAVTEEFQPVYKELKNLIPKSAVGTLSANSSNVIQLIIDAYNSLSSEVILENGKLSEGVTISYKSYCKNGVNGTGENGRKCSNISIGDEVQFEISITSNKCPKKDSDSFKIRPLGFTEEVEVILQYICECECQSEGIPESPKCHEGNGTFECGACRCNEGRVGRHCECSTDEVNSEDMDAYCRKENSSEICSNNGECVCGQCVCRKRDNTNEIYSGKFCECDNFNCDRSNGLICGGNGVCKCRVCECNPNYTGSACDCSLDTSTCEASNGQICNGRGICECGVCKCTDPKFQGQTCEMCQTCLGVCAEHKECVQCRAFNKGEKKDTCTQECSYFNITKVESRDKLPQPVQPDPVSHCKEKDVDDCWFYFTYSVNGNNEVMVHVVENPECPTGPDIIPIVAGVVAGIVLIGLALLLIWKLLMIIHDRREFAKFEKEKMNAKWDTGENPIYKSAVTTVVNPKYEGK
Chain of Integrin beta-1 (Homo sapiens) + Integrin alpha-4 (Homo sapiens) (P13612 whole entry, looked up): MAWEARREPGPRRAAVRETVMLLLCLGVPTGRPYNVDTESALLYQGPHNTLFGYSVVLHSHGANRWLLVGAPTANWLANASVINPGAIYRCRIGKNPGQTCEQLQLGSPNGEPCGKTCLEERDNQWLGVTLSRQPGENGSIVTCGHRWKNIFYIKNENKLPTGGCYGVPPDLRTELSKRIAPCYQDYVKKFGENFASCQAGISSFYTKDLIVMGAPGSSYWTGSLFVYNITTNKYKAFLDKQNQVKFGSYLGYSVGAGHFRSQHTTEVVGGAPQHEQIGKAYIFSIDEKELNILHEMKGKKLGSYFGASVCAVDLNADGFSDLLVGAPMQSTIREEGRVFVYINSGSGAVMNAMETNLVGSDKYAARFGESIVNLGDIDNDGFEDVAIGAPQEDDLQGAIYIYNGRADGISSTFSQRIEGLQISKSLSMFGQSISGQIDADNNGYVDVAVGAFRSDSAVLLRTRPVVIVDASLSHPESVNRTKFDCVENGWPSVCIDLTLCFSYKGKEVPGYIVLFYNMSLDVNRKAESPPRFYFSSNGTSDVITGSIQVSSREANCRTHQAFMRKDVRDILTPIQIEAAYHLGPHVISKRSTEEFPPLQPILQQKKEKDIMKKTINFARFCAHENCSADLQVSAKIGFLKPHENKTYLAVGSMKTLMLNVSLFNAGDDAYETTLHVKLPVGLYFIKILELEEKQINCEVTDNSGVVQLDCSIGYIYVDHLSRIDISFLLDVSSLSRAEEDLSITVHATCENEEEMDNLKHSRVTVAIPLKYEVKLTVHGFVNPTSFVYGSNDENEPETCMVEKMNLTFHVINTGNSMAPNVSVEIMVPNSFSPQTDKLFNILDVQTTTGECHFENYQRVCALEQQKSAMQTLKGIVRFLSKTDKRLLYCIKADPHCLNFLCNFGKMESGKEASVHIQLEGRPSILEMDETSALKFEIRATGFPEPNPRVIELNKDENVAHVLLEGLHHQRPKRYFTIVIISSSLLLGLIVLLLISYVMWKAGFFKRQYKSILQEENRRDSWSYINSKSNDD

[7] = superoxide lowering in aged yeast cells, pilot screen, validation compound set (AID 2706;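 active means superoxide response below 65% of plate, a cut near 3 SD across the whole screen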;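 further: yeast exposed to compound for one week at 30 degrees C before staining; 100% = mean of all compound wells on the same plate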); settings: S. cerevisiae aging, superoxide DHE fluorescence; at 10 µM, stronger effect = lower value
[8] = target: Beta-adrenergic receptor kinase 1 (Homo sapiens) (UniProt P25098); experiment: GRK2 binders displacing RNA aptamer, biochemical, validation, human GRK2, bead flow cytometry (AID 488806;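 active means aptamer binding inhibition above 30%, about 3 SD of noise from non-fluorescent compounds; inactive means inhibition at or below 30%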); settings: bead-bound GRK2, FAM-aptamer displacement, at 10 µM, stronger effect = higher value
Chain of Beta-adrenergic receptor kinase 1 (Homo sapiens) (P25098 whole entry, looked up): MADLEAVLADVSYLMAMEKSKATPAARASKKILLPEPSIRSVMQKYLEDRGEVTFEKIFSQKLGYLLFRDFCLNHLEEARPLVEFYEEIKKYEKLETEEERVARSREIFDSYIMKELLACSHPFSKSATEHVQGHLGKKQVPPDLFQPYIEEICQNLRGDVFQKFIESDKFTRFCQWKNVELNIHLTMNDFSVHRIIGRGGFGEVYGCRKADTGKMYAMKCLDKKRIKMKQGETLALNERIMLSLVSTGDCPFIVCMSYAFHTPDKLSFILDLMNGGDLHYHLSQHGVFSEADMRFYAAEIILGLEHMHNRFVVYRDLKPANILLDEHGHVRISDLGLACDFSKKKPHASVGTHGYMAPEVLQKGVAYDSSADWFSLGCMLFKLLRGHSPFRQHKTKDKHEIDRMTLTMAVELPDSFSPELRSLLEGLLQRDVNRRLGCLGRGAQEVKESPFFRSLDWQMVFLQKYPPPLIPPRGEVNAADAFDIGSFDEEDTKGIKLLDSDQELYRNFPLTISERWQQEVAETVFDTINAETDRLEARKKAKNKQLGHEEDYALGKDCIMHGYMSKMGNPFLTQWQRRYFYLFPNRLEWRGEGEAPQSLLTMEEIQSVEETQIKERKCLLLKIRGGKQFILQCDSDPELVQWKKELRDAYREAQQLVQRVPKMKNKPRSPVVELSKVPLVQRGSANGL

[9] = target: Beta-2 adrenergic receptor (Homo sapiens) (UniProt P07550); experiment: beta2AR agonists driving receptor internalization, pilot screen, cell-based, FAP fluorogen, flow cytometry, validation set (AID 504459;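 active means percent response above 42, roughly 3 SD of non-fluorescent test compounds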;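 further: agonist-driven loss of surface beta2AR via internalization measured by FAP dye flow cytometry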); settings: Am2.2-beta2AR cells, FAP surface receptor flow cytometry; at 10 µM; stronger effect = higher value
Chain of Beta-2 adrenergic receptor (Homo sapiens) (P07550 whole entry, looked up, the tested form may be a part): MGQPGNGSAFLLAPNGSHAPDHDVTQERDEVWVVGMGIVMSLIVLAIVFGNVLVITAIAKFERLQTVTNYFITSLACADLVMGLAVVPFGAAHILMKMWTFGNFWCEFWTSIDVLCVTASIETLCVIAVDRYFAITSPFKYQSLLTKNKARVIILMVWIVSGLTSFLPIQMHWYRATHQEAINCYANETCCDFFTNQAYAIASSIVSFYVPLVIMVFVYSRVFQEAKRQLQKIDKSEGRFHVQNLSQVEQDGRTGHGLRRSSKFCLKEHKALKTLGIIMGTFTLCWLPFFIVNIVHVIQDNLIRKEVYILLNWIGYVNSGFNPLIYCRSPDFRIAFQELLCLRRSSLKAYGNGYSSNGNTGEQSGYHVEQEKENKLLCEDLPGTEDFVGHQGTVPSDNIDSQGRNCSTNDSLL

[10] = target: AP-2 complex subunit beta (Homo sapiens) (UniProt P63010); experiment: inhibitors of arrestin peptide binding to AP2, pilot screen, biochemical, validation set, GST-AP2 beads, flow cytometry (AID 504541); settings: FITC arrestin peptide, at 10 µM, stronger effect = higher value, AP2 beta2 appendage fragment, R879A mutant;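 further: AP2 carries R879A mutation and is captured from E. coli lysate; bead-bound FITC arrestin peptide fluorescence measuring arrestin peptide binding to AP2; 0% = DMSO wells and 100% = excess unlabeled arrestin peptide control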
Chain of AP-2 complex subunit beta (Homo sapiens) (P63010 whole entry, looked up, the tested form may be a part, one chain of several): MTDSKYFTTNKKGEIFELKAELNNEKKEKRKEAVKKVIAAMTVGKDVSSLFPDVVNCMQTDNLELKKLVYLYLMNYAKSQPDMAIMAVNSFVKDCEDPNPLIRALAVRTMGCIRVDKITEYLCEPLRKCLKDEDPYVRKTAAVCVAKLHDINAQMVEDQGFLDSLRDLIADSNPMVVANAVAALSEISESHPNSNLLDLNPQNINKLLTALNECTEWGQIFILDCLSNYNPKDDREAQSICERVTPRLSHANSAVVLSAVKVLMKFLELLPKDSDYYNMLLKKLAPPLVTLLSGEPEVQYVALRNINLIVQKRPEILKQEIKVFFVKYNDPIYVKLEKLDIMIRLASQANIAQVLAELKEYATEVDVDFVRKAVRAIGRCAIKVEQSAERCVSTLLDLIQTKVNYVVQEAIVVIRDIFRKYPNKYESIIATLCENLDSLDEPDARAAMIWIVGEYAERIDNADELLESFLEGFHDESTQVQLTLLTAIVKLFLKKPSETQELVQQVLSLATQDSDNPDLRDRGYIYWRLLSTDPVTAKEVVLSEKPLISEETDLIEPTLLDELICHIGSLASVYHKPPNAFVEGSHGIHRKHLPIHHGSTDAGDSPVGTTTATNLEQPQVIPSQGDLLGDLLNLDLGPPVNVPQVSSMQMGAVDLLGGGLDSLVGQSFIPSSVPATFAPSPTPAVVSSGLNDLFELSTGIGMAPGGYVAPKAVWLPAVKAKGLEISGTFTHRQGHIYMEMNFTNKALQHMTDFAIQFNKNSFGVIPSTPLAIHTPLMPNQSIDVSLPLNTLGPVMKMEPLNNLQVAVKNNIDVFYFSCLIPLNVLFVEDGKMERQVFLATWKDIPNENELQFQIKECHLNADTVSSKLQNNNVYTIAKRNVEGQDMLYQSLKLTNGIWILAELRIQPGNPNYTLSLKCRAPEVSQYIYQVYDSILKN

[11] = yeast V-ATPase proton transport modulators, S. cerevisiae, pHLuorin, HTS validation (AID 504600; in the data active means response above about 15%;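 further: plate controls were DMSO for no effect and reference compound for full effect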); settings: S. cerevisiae pHLuorin cytosolic pH, at 10 µM, stronger effect = higher value
[12] = system: anti-desmoglein-3 scFv antibody binding to human DSG3; experiment: inhibitors of anti-DSG3 scFv binding to DSG3, pilot screen, biochemical, validation compound set, bead-based, flow cytometry (AID 588368;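 active means binding below the plate cutoff, the plate median minus 3 SD, with a reading above zero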;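 further: signal is the median channel fluorescence of bead-bound GFP antibody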); settings: Protein G beads, DSG3-Fc, scFv-GFP binding, at 10 µM, stronger effect = lower value
[13] = inhibitors of fungal efflux pumps CDR1, CDR2, MDR1, pilot screen, validation compound set, multiplex, phenotypic (AID 588506;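 active means efflux inhibition above 0.42, the validation set average plus 4 SD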;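 further: Nile Red retained in cells so higher fluorescence means more efflux inhibition; 0 = negative control wells and 1 = enniatin B 25 µM full block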); settings: S. cerevisiae pump-expressing triplex, Nile Red efflux flow cytometry; at 10 µM; stronger effect = higher value; the pumps come from Candida albicans
[14] = target: ATP-binding cassette sub-family B member 6 (Homo sapiens) (UniProt Q9NP58); experiment: ABCB6 transporter inhibitors, pilot screen, K562-ABCB6 cells, flow cytometry, validation set (AID 588550;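 active means inhibition above the screen-wide mean plus 3 SD, about 51%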;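 further: 0% = DMSO wells and 100% = benzethonium chloride 70 µM positive control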); settings: K562-ABCB6 porphyrin accumulation, 1 h, at 10 µM, stronger effect = higher value
Chain of ATP-binding cassette sub-family B member 6 (Homo sapiens) (Q9NP58 whole entry, looked up): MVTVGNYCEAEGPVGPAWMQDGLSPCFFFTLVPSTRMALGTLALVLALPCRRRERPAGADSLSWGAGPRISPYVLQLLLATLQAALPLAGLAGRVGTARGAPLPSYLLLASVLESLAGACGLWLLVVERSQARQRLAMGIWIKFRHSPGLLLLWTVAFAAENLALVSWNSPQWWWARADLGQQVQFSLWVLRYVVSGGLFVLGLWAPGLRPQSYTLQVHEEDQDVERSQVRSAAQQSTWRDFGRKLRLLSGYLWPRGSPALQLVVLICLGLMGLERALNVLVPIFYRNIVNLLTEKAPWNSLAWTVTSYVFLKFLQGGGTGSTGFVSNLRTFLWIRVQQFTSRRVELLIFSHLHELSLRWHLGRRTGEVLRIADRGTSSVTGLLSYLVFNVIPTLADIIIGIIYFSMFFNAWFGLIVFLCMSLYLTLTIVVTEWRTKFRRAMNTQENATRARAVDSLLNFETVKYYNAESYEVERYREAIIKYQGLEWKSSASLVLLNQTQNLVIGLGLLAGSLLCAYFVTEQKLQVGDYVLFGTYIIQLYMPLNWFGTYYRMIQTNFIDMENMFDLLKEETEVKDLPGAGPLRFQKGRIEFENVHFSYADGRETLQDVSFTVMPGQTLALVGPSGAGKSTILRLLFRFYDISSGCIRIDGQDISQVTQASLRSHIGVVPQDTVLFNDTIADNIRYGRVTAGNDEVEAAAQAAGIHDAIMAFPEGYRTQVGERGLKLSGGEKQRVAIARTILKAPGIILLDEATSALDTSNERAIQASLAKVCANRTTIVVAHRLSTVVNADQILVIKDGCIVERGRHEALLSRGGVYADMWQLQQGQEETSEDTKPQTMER

[15] = promoters of myeloid differentiation in arrested cells, primary screen, cell-based, GFP/MAC1 double positive, flow cytometry, validation set (AID 588685;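 active means differentiation response of at least 50%, scaled between solvent and reference control, from cells with both markers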;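 further: compound exposure lasts four days before antibody staining and flow analysis; 0% = DMSO wells and 100% = 5 µM fulvestrant positive control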); settings: ER-HoxA9 marrow cells, stronger effect = higher value, normalized: vehicle 0, fulvestrant 100

COc1ccc(NC(=O)C2C(=O)N(CCO)C3(C)CC2c2ccccc2O3)cc1 (stereo not drawn)
70.2%: double positive events [5]
inactive: percent of DMSO control GFP [1] 99.6% | GFP response vs DMSO [2] 106% | percent response of DMSO control [3] 104% | GFP response vs DMSO [4] 79.8% | vesicle binding response [5] 158% | inhibition [6] 5.49% | superoxide response (% of plate) [7] 96.6% | aptamer binding inhibition [8] 3% | response [9] -2.11% | inhibition [10] 6.58% | response [11] -0.98% | binding (% of control) [12] 107% | efflux inhibition (fraction of control) [13] -0.46 | inhibition [14] 13% | differentiation response [15] 5.73%

O=C1NC2(Nc3ccccc31)C(=O)Nc1ccc(Br)cc12 (stereo not drawn)
inactive: percent of DMSO control GFP [1] 91.7% | GFP response vs DMSO [2] 127% | percent response of DMSO control [3] 102% | GFP response vs DMSO [4] 85.8% | vesicle binding response [5] 220% | inhibition [6] -3.24% | superoxide response (% of plate) [7] 102% | aptamer binding inhibition [8] 2% | response [9] -4.23% | inhibition [10] 1.97% | response [11] 1.05% | binding (% of control) [12] 98.7% | efflux inhibition (fraction of control) [13] -0.13 | inhibition [14] 9% | differentiation response [15] 0%
72%: double positive events [5]

CCCNC(=O)NS(=O)(=O)c1ccc(Cl)cc1
48%: double positive events [5]
inactive: percent of DMSO control GFP [1] 98.2% | GFP response vs DMSO [2] 104% | percent response of DMSO control [3] 97.1% | GFP response vs DMSO [4] 101% | inhibition [6] 1.12% | superoxide response (% of plate) [7] 99.1% | aptamer binding inhibition [8] 2% | response [9] -4.85% | inhibition [10] 11.1% | response [11] -3.28% | binding (% of control) [12] 102% | efflux inhibition (fraction of control) [13] -0.02 | inhibition [14] 2% | differentiation response [15] 8.02%

COc1ccc(-c2onc(C)c2-c2ccc(C(=O)OC(C)C)o2)c(O)c1
active: response [9] 58.6%
71.4%: double positive events [5]
inactive: percent of DMSO control GFP [1] 102% | GFP response vs DMSO [2] 109% | percent response of DMSO control [3] 93.4% | GFP response vs DMSO [4] 102% | inhibition [6] 2.93% | superoxide response (% of plate) [7] 95.6% | aptamer binding inhibition [8] -3% | inhibition [10] -6.7% | response [11] -0.7% | binding (% of control) [12] 105% | efflux inhibition (fraction of control) [13] -0.02 | inhibition [14] 5% | differentiation response [15] 13%

CC[C@H]1OC(=O)[C@H](C)[C@@H](O[C@H]2C[C@@](C)(OC)[C@@H](O)[C@H](C)O2)[C@H](C)[C@@H](O[C@@H]2O[C@H](C)C[C@H](N(C)C)[C@H]2O)[C@](C)(O)C[C@@H](C)[C@@H]2N[C@@H](COCCOC)O[C@H]([C@H]2C)[C@]1(C)O
inactive: percent of DMSO control GFP [1] 95% | GFP response vs DMSO [2] 130% | percent response of DMSO control [3] 95.2% | GFP response vs DMSO [4] 79.2% | vesicle binding response [5] 137% | inhibition [6] 6.46% | superoxide response (% of plate) [7] 106% | aptamer binding inhibition [8] 29% | response [9] -13.2% | inhibition [10] -5.27% | binding (% of control) [12] 103% | efflux inhibition (fraction of control) [13] -0.31 | inhibition [14] 8% | differentiation response [15] -4.91%
active: response [11] 32.7%
63.9%: double positive events [5]

From PubChem BioAssay
